# Measurements taken from ChEMBL document CHEMBL1157539, “Thousands of chemical starting points for antimalarial lead identification” (Nature, 2010).
# Where “and” joins values, the source holds several entries; their conditions need not be identical. Equal entries are not always repeated.
# Test system: HepG2
# Experiment: GSK_TCMDC: Percent inhibition of human HepG2 cell line. Test compounds present at 10uM.
# Format: functional
row,Structure (SMILES),Inhibition
1,COC(=O)c1ccc(CC(C)NCC(O)c2ccc(F)c(Cl)c2)cc1.Cl (stereo not drawn),0%
2,O=C(Nc1ccc(Oc2ccccc2)cc1)NC1CCC(CN2CCC(c3c[nH]c4ccccc34)CC2)CC1 (stereo not drawn),55%
3,O=C(/C=C/c1ccc(Cl)c(Cl)c1)NCC1CCC(N2CCC(c3c[nH]c4ccccc34)CC2)CC1 (stereo not drawn),48%
4,CCCN(CCC)CCOC(=O)C(OCC)(c1ccccc1)c1ccccc1,0%
5,COc1ccc2[nH]cc(C3CC4CCC(C3)N4CCC3CCN(C(=O)/C=C/c4ccc(Cl)c(Cl)c4)CC3)c2c1 (stereo not drawn),38%
6,COC(=O)/C=C/c1ccc(CC(C)NCC(O)c2cccc(C(F)(F)F)c2)cc1 (stereo not drawn),16%
7,CNCCCCCCc1ccc(CC(C)NCC(O)c2cccc(Cl)c2)cc1.Cl (stereo not drawn),22%
8,O=C(NC1CCC(CN2CCC(c3c[nH]c4ccccc34)CC2)CC1)c1cc(-c2ccccc2)c(C(F)(F)F)s1 (stereo not drawn),55%
9,CC(C)CNCc1cccc(-c2cccc(CN(C(=O)c3cccs3)C3CCN(Cc4ccccc4)CC3)c2)c1.O=C(O)C(F)(F)F,14%
10,Cc1ccc(C)c(N2CCN(Cc3ccccc3O)CC2)c1,11%
11,S=C(NCCc1ccc(Cl)cc1)NC1CCC(CN2CCC(c3c[nH]c4ccccc34)CC2)CC1 (stereo not drawn),42% and 37%
12,COc1ccc(CC(C)NCC(O)c2cccc(Cl)c2F)cc1 (stereo not drawn),3%
13,O=C(/C=C/c1ccc(Cl)c(Cl)c1)N1CCC2CC(N3CCC(c4c[nH]c5ccccc45)CC3)CCC2C1 (stereo not drawn),31%
14,CCCCCCCc1cc(O)c2c3c(c(=O)oc2c1)CN(C)CC3,0%
15,COC(=O)c1ccc(CC(C)NCC(O)c2cccc(Br)c2)cc1 (stereo not drawn),0%
16,COC(=O)c1ccc(CC(C)NCC(O)c2cccc(C(F)(F)F)c2)cc1C (stereo not drawn),6%
17,O=C(/C=C/c1ccc(Cl)c(Cl)c1)NCCC1CCC(N2CCC(c3c[nH]c4ccccc34)CC2)CC1 (stereo not drawn),91%
18,COC(=O)c1ccc(CC(C)NCC(O)c2cc(Cl)c(N)c(Cl)c2)cc1 (stereo not drawn),0%
19,CC(Cc1ccc(NC(=O)[C@H](C)NCCc2cccc(Cl)c2)cc1)NCCc1cccc(Cl)c1.Cl (stereo partly drawn),99%

row,Structure (SMILES),Inhibition
1,Cc1ccc(C[C@@H](C)NC[C@H](O)c2cccc(C(F)(F)F)c2)cc1.O=C(O)/C=C/C(=O)O,10%
2,CC[C@H]1CN2CC[C@H]1C[C@H]2[C@H](O)c1cc(-c2ccc(Cl)c(Cl)c2)nc2ccc(OC)cc12.Cl,17%
3,Cc1c(C)c2c(c(C)c1O)CC[C@](C)(C(=O)N1CCC(CN3CCC(c4c[nH]c5ccccc45)CC3)CC1)O2,29%
4,CN(c1cc(NC(=O)c2ccc(F)cc2)ccn1)C1CCN(Cc2ccc(C#N)cc2)CC1.O=C(O)C(F)(F)F,13%
5,O=C(CCCCCc1ccccc1)NC1CCC(CN2CCC(c3c[nH]c4ccccc34)CC2)CC1 (stereo not drawn),34%
6,COCC(=O)N(Cc1ccccc1-c1cccc(CNCCc2ccccc2)c1)C1CCN(Cc2ccccc2)CC1.O=C(O)C(F)(F)F,21%
7,COc1ccc(N(c2nc(-c3cc(Cl)ccc3Cl)cs2)C2CCNCC2)cc1.O=C(O)C(F)(F)F,17%
8,O=C(/C=C/c1ccc(Cl)c(Cl)c1)NCCCCCN1C2CCC1CC(c1c[nH]c3ccc(O)cc13)C2 (stereo not drawn),9% and 26%
9,Cc1csc(-c2ccc3[nH]cc(C4=CCN(C)CC4)c3c2)n1,10%
10,O=C(NC1CCC(CN2CCC(c3c[nH]c4ccccc34)CC2)CC1)c1cn(Cc2ccccc2)c2ccccc12 (stereo not drawn),84%
11,Cn1c(C2CC3CCC(C2)N3CC2CCC(NC(=O)/C=C/c3ccc(Cl)c(Cl)c3)CC2)nc2ccccc21 (stereo not drawn),50%
12,C/C=C1\CN2CC[C@H]1C[C@@H]2[C@@H](O)c1ccnc2ccc(O)cc12,0%
13,CCCCCCC(CC)c1cc(O)c2c(c1)OC(C)(C)c1ccncc1-2.Cl (stereo not drawn),0%
14,CNCCCCCCOc1ccc(CC(C)NCC(O)c2cccc(C(F)(F)F)c2)cc1.Cl (stereo not drawn),99%
15,CN(c1cc(NC(=O)c2cccs2)ccn1)C1CCN(Cc2cccc(C#N)c2)CC1.O=C(O)C(F)(F)F,59%
16,Cn1nc(-c2ccc(S(=O)(=O)NC3CCC(CN4CCC(c5c[nH]c6ccccc56)CC4)CC3)s2)cc1C(F)(F)F (stereo not drawn),35% and 38%
17,FC(F)(F)c1cccc(N2CCC(CN3CCC(c4c[nH]c5ccccc45)CC3)CC2)n1.O=C(O)C(F)(F)F,41%
18,CC(Cc1ccc(C(C)(C)C)cc1)NCC(O)c1ccccc1.Cl (stereo not drawn),5%
19,CCOC(C(=O)OCC1CCCN1C(C)C)(c1ccccc1)c1ccccc1 (stereo not drawn),0%
